Assay results as given in PubChem BioAssay AID1508600 (Functional Genomics Laboratory (NCATS/FGL), 2020).
In all, about 53,000 sequences went through this assay and about 3,700 (7%) were called active. The entries come from a sample that favours actives as a whole. A number with no mark means an inactive call.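 Rule for the calls: active = gene knockdowns whose robust z-score for IL-1 alpha signal is at least 2 or at most -2, so actives lie on both sides; inactive = the rest.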

Assay: Components of the Cytosolic LPS Sensing Pathway: Gene Identification via Genome-wide siRNA Screen;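 note: robust z of the log signal after scaling to non-targeting control siRNA wells of the plate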
Conditions: RAW264.7 macrophages, IL-1a HTRF, actives lie on both sides, screened at 100 nM (by protocol), cells primed 5 h with Pam3CSK4 first
Procedure, shortened: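 Using IL-1a HTRF as read-out, the screen measured release from RAW264.7 cells after 48h siRNA knockdown (100 nM), 5 h Pam3CSK4 priming and 24 h cytosolic LipidA. Values were expressed relative to negative-control wells as robust z-scores.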

With GCUGUGCAGCCACAAGUGATT against Gpr142 the z-score was 8.63 (active).
With GCCCACGUAUUUGUCUGCUTT against Sprn the z-score was -2.58 (active).
With CCAUGUGUCAAACUACCGGTT against Rbmx2 the z-score was 7.02 (active).
For GGAACUGAUAAACUACUCUTT against Olfr1126, the z-score was -2.08 (active).
In the case of GGCCACCAAGAAAUUCAAATT against Cd22, the z-score is reported as 4.16 (active).
For GGAAUGAUAGAAAAUGGACTT against Gvin1, the z-score was -2.16 (active).
In the case of GGCCCAAGCUCAACACAAUTT against Aida, the z-score is reported as 2.31 (active).
For GGUUUAUGGAGCAAGUGAUTT against Actr3, the z-score was -2.07 (active).
For GCAGCAUCCAACUUCCGCUTT against Ffar2, the z-score was 3.35 (active).
With GCUACUCUCUAUUGGUUUUTT against Gpr45 the z-score was 2.45 (active).
With GCUCUCUCUCUUCUUACUGTT against Olfr1160 the z-score was -2.16 (active).
With GGUGUGGAAGUCAGUUUAATT against Serpinb3a the z-score was 2.53 (active).
With GGGCGGUUCAAAAGGUCAGTT against Cacnb1 the z-score was 2.27 (active).
With GCUAUAGGGACCUCUGUCATT against Cdh5 the z-score was -2.72 (active).
In the case of GGAAAGAUUCCGAACAAUUTT against Rab8b, the z-score is reported as 2.12 (active).
With GCCAAUGAACCGAUCUCUGTT against Ep400 the z-score was -2.13 (active).
For GCAUUGUGCUGAUGUGCGGTT against Ap1ar, the z-score was 3.01 (active).
For GGAAGCCUAGUUUUUUUAATT against Csnk2a1, the z-score was 2.89 (active).
For GGACUCAAACGACACAUGCTT against Eci2, the z-score was 2.42 (active).
For GCGGUUUCGAACAAUCACGTT against Rab8a, the z-score was -2.4 (active).
In the case of “GGUCACGUCAGCAAAGCAATT against B930095G15Rik”, the z-score is reported as -2.73 (active).

Compared with GGAUGGAAUGCAGAAACGATT against Pcp2, GGGAUCAGAAAAGUUAACATT against Acaca is higher in z-score: -0.061 for the first, 0.785 for the second.

Going from GGACUUCACUUUUCUAUGATT against Tmem64 to GGCUUUGGACUGUAUGACCTT against Ccdc159, the z-score falls from 1.47 to -0.923.

Compared with GGUGGAAAGAGAGAGCUACTT against Slc12a7, GGUUUGCUGAGAAAUUAACTT against Btg3 is higher in z-score: 0.458 for the first, 0.958 for the second.

First: GCCUUCUUAACUUCAUCACTT against Taar5
Second: CCUGAACACAAGUGCUGGUTT against Clec4a4
The z-score of the first is higher: 1.16 for the first, -1.8 for the second.

First: GGCCAUCACACACAGAAACTT against Pla2g2f
Second: GGCUAUGCAGAUGGUACCUTT against Vil1
The z-score of the first is lower: -0.505 for the first, 0.871 for the second.

First: CCAUGAUUAAGGGUCUCUATT against Ldha
Second: GGUGGUAAAUAAUUAAGGATT against Clec14a
The z-score of the first is lower: 0.111 for the first, 0.623 for the second.

Compared with GGGAAUGAGUCAGCUCUUUTT against Cd163, GGCUAAACUGAAGGAAUUCTT against Fkbp10 is higher in z-score: -0.667 for the first, 0.875 for the second.

Compared with GGUAGGAAUUUGGAAAACUTT against H2-T24, GGAAAUUGUUGUUUCCCGUTT against Sf3b3 is lower in z-score: 1.5 for the first, -1.45 for the second.

First: GCCUAUCUGUGACUGACCUTT against LOC433501
Second: GCGAGAGCUAAAGUAAAAUTT against Egln1
The z-score of the first is higher: -0.171 for the first, -0.671 for the second.

Compared with GGCUAAAGUGAGCUCUUCATT against Nob1, GGUGUGUUACUGAUGAUUCTT against Olfr669 is higher in z-score: -0.947 for the first, -0.37 for the second.

Compared with GCAGAGUGACUUUGAAGCGTT against Klf10, CCAAGUUCAUUCUUUUUGCTT against Cobll1 is higher in z-score: 0.844 for the first, 1.2 for the second.

First: CCCUAGAAGAAUCAAGCUCTT against Prune2
Second: GGCAGAGACCACUAAUACCTT against Tmem131l
The z-score of the first is lower: -1.35 for the first, -0.881 for the second.

First: GGCAGGCAAUUCAAACAAUTT against Orm1
Second: GCUAUCCUCAAUUGCACACTT against Atxn3
The z-score of the first is lower: -1.24 for the first, 1.49 for the second.

Compared with GGUUUGAAAGGAGAAAGAGTT against Col4a6, GGCCUUCGUCAUCUUCAAGTT against Snrpa is higher in z-score: 0.366 for the first, 1.05 for the second.

Compared with GGCCAAGAAAAAAGAAAGATT against Slc22a2, GGGUUCAGGAGAACUAACUTT against Tmem40 is lower in z-score: 0.126 for the first, -1.92 for the second.

First: GGAUCCUGUUAAGAUUAUCTT against Phykpl
Second: GGAUAUUCACUUUCAUAUGTT against Gulp1
The z-score of the first is lower: -0.0411 for the first, 1.25 for the second.

Compared with CCAACAAUGUUUAAAGGAUTT against Olfr476, GCCAUGUGCACUGAAUAUATT against Gfral is lower in z-score: -0.32 for the first, -1.87 for the second.

First: GGUCAUCAGUGAUCAGUCATT against Mre11a
Second: GGAAAAAAUCAAGAGUGAATT against Fam50a
The z-score of the first is lower: -1.33 for the first, -0.157 for the second.

Compared with GGUGAACUUGAGGUCACACTT against Angpt4, GCGGGUUUAUUGUCUAGAATT against Mfn2 is higher in z-score: 0.134 for the first, 0.669 for the second.

Going from GGAAGUAGAUUUGAAGUUGTT against Btbd35f1 to GGAGCUCUUUUUGAACACUTT against Sgcg, the z-score rises from 0.256 to 0.946.

Compared with GGCCAAUCAAGAUAGCCACTT against Dnajc1, GCCGUUUGGUUUCGAACUUTT against Mboat2 is higher in z-score: 1.12 for the first, 1.17 for the second.

Compared with GGUGGAGUGAUACGAAGAGTT against Radx, CCAUAGUAGCUACCUUGAUTT against Fam107a is lower in z-score: 1.21 for the first, 0.537 for the second.

Compared with GGAUGAGGUGAACUGAGGGTT against Tmem150b, GGAAGGUUUGUUGUUUUGUTT against Apon is lower in z-score: 0.777 for the first, -1.58 for the second.

First: GGAUAUGACUAGGUGAAUUTT against Ebf3
Second: GGACAUUGUCAAUAUGCUCTT against Pygm
The z-score of the first is lower: -1.04 for the first, 0.633 for the second.

First: CGAUGUGACUAUUUGUUGATT against Snx11
Second: GGACCUAAACUGUCAGGAGTT against Eif3g
The z-score of the first is higher: 0.425 for the first, 0.15 for the second.

Going from GCUCUGUUGUGGAUGCAAUTT against Lonrf2 to CCGGGAUGGAGAAUAAGCUTT against Fgfbp3, the z-score falls from 0.859 to -0.264.

First: CCAUGACAUUUCCUAAGUUTT against Sall3
Second: GGAGAUUUAUACACACUUGTT against Snx17
The z-score of the first is lower: -0.2 for the first, 0.615 for the second.

Compared with GCUCCUACUACUGCUUUGCTT against Crem, GCCCAAAGGUCAAGGAUAUTT against Rptn is lower in z-score: 0.979 for the first, -0.036 for the second.

Compared with GCUAAGUUUCACCCAAAGGTT against Dennd2c, GGAGUGAGACAAGUGUAUGTT against Sprr1a is lower in z-score: 1.42 for the first, -0.0345 for the second.

Compared with GGUGGUUGAACAUAAGACUTT against Zfp688, GGCAAUACAAACAAGUUCUTT against Klhdc2 is lower in z-score: 1.27 for the first, 1.05 for the second.

Going from GGCCUUGUUUUUAAGUAAATT against Atp12a to GGAAUUGGGUAGUACAAAATT against Irak1, the z-score rises from -0.178 to 0.282.

First: GGUAAUGAAUAGGAAACUCTT against Ostm1
Second: GGAACACACAGAGGUUUAUTT against Hacd1
The z-score of the first is lower: -0.773 for the first, 1.87 for the second.

First: GGGAGUGGCUCCUCAGAAATT against AW549877
Second: CGCACAAGUGCUUGAGUUATT against Ccdc151
The z-score of the first is lower: -1.98 for the first, 1.03 for the second.

Going from GGACCAAUGUUUUCUUCCUTT against Gngt2 to GCCUUAAGUGUUCAUGUAATT against Vhl, the z-score falls from 0.773 to -0.872.

Going from GGAAGCCCACUACAACAAUTT against Krt19 to GGUAUUCUGGCAAGACCACTT against Aatf, the z-score rises from -0.236 to 1.31.

First: GCUUUCAGUGAGGUACAAGTT against Gm4425
Second: GCUCUUUCUAGCCCUUCCCTT against Spry3
The z-score of the first is lower: -1.25 for the first, -0.915 for the second.

Compared with GGAAAGAUAGAAGACAAACTT against Spry4, GGUUCUGAUAGCUCAAGAGTT against Polr2b is lower in z-score: -0.0777 for the first, -1.96 for the second.

Compared with GGUUUUGAAAUUCCAGAAUTT against Nol9, GGCAACUGUUGUAAAUCAATT against Veph1 is lower in z-score: -0.22 for the first, -1.01 for the second.

Going from GCCAGUCAUUCAGUAAAGUTT against Mysm1 to GGAGAAAUGUCAGUGCGAUTT against Mlc1, the z-score rises from -1.15 to 0.431.

Compared with GGUCACAGAAUCGGUUUCATT against Cuta, GGUUCUUGUUUUUACCCGCTT against Fam187b is higher in z-score: 1.02 for the first, 1.19 for the second.

Compared with GGAGUGGCUAUGUUUUCGATT against Hrg, GGACUCGUUCCACUAUCAUTT against Naa20 is lower in z-score: 0.658 for the first, 0.33 for the second.

Compared with UCAACUGCUUAGAGCAUGUTT against Tmem259, CGACCUCCAGUAAUAACCUTT against Olfr310 is lower in z-score: 0.653 for the first, -0.746 for the second.

Compared with GGAAAGCUUGGACAUUAAGTT against Rps6kc1, GCGAUGUGGACAGAAGUACTT against Cyba is higher in z-score: -0.0887 for the first, 1.01 for the second.

For “GGUGUUUCAUAAGAAGGAATT against 1700010H22Rik”, the z-score was -1.01.
